# UBC9 SUMO inh – inhibitors of human SUMOylation (UBC9); inhibition, % at 35 µM; 0.36% of 290,000 active; P63279; HTRF SUMOylation assay, SAE1/SAE2 + UBC9, in vitro; in the data active = inhibition above about 50%, passing the limit was not always enough; inconclusive = no clear call, values can overlap the other calls
# Target sequence (P63279 whole entry, looked up): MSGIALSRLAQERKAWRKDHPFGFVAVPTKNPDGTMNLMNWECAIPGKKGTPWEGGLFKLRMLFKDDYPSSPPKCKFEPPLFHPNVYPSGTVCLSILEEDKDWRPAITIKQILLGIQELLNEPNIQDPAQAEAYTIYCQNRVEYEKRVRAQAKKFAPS
# p97 ATPase inh – inhibitors of human p97 ATPase | recombinant p97 ATPase, Kinase-Glo ATP luminescence, 3 h | inhibition, % at 8 µM | 0.42% of 220,000 active | AID 1481; in the data active = inhibition above about 15%;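 note: 0% = DMSO vehicle and 100% = wells lacking enzyme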
# PHOSPHO1 inh – PHOSPHO1 (human) inhibition; recombinant PHOSPHO1, absorbance phosphatase assay; inhibition, % at 13.3 µM; 1.1% of 290,000 active; AID 1565; in the data active = inhibition above about 60%
# G6PDH CS – counter-screen for G6PDH assay hits: L. mesenteroides G6PDH inhibition | Purified L. mesenteroides G6PDH, diaphorase/resazurin coupled fluorescence, 45 min | inhibition, % at 5 µM | 0.12% of 200,000 active | AID 1020; in the data active = inhibition above about 50%
# HDAC3 inhib – inhibitors of human histone deacetylase 3 | O15379 | recombinant HDAC3, fluorogenic peptide/trypsin coupled, fluorescence | inhibition, % at 8.3 µM | 0.15% of 320,000 active; in the data active = inhibition above about 26%, passing the limit was not always enough; inconclusive = no clear call, values can overlap the other calls
# M18AAP inhibitor – PfM18AAP enzyme inhibition. recombinant PfM18AAP, H-Glu-NHMec fluorogenic cleavage. inhibition, % at 7.35 µM. 1.2% of 290,000 active. AID 1822;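 active = inhibition above the campaign mean inhibition over all tested compounds plus 3 SD, cut at about 28% in these data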;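 note: 0% = plate median of test compound wells and 100% = 2 mM ZnCl2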
# * marks the source's active call; other numbers are inactive results; ? = inconclusive; . = not tested or not shown; ! = not confirmed by another sample. Most compounds without a hit are left out; they make up all but 2.5% or so of the library.
SMILES,UBC9 SUMO inh,p97 ATPase inh,PHOSPHO1 inh,G6PDH CS,HDAC3 inhib,M18AAP inhibitor
COC(=O)C1=C(c2ccc(Cl)c(C(F)(F)F)c2)C[C@@H]2CC[C@H]1N2C(=O)NC1CCCCC1,.,.,.,.,1,.
O=C1NC(=S)N(c2ccc(F)cc2)C(=O)/C1=C/c1ccco1,66*,.,-29,.,-5,7
COC(=O)C1=C(c2ccc(OC(F)(F)F)cc2)C[C@@H]2CC[C@H]1N2C(=O)NCCOc1ccccc1,.,.,.,.,19,.
O=C(Cn1cc(C=C2C(=O)NC(=O)NC2=O)c2ccccc21)NCC1CCCO1 (stereo not given),-8,.,23,.,1,32*
COc1ccc(CC2C(=O)NC(=O)N(c3ccccc3)C2=O)c(OC)c1 (stereo not given),9,0,24,8,-3,4
O=C(O)CCC(=O)NCCC1=c2ccccc2=N/C1=C\c1c(O)n(Cc2ccc(F)cc2)c(=S)[nH]c1=O,19,4,97*,.,-1,3
Cc1cc(/C=C2\C(=O)NC(=O)N(Cc3ccccc3)C2=O)c(C)n1-c1ccc(Cl)c(C(=O)O)c1,59*,-8,-12,-4,5,10
c1cncc(C2CCCCN2)c1 (stereo not given),10,0,37,.,-4,-12
C=C1C(=O)O[C@@H]2C[C@@H](C)[C@@H]3C=CC(=O)[C@@]3(C)[C@@H](OC(=O)CC(=O)O[C@H]3[C@@H]4C(=C)C(=O)O[C@@H]4C[C@@H](C)[C@@H]4C=CC(=O)[C@]43C)[C@H]12,54*,.,31,.,3,.
Oc1ccc(C(=C(Cl)Cl)c2ccc(O)cc2)cc1,-9,.,16,.,-1,7
CN1CCN(c2ccc([N+](=O)[O-])c3no[n+]([O-])c23)CC1,55*,3,20,.,22,0
CCOC(=O)c1c(/N=C/c2c(O)n(-c3ccccc3F)c(=S)[nH]c2=O)sc2c1CCCC2,-6,4,94*,3,2,-4
COC(=O)C1=C(c2ccc(F)cc2F)C[C@@H]2CC[C@H]1N2C(=O)NCCOc1ccc(OC)cc1,.,.,.,.,4,.
CC(=O)N1N=C2C3CCN(CC3)C2C1c1ccc(C)cc1 (stereo not given),-10,1,-9,9,3,2
Clc1ccccc1CNC1CN2CCC1CC2 (stereo not given),-5,6,18,5,1,-1
C[C@]12CCC3C(CC[C@H]4C[C@@H](O)CC[C@]34C)C1CC[C@@H]2OC(=O)[C@H](N)CCCCN (stereo not given in full),.,.,.,.,3,.
Oc1c(Br)c(Br)c(Br)c(Br)c1Br,.,.,.,.,-6,.
Cc1cccc(NC(=O)N2CCCC2)c1,10,1,62*,14,1,0
CCCc1nc2ccccc2c(=O)n1-c1ccc(O)cc1,6,0,63*,13,-3,1
c1cncc(C2Nc3cccc4cccc(c34)N2)c1,63*!,4,28,.,2,35*!
Clc1ccc(C(c2ccc(Cl)cc2)n2cc[n+](CC(OCc3ccc(Cl)cc3Cl)c3ccc(Cl)cc3Cl)c2)cc1 (stereo not given),.,.,.,.,-3,.
COc1ccc(OC)c(N2C(=O)/C(=C/c3ccco3)C(=O)NC2=S)c1,94*,.,-11,.,0,-42
Cc1c(OC(=O)N(C)C)ccc2c1O/C(=C\c1ccco1)C2=O,0,.,35,.,-1,14
COC(=O)C1=C(c2ccc(OC(F)(F)F)cc2)C[C@@H]2CC[C@H]1N2C(=O)NCCOc1ccccc1Cl,.,.,.,.,34*,.
CCCCCn1c(NC(=O)c2ccco2)c(C(=O)OCC)c2nc3ccccc3nc21,101*,1,-15,32,-5,11
CCc1ccc(N2C(=O)NC(=O)C(Cc3ccc(OC)cc3OC)C2=O)cc1 (stereo not given),11,4,95*,-2,-6,6
C=C1C(=O)O[C@H]2[C@H]1[C@H](OC(=O)CC(=O)O[C@@H]1C[C@@H](C)[C@@H]3C=CC(=O)[C@@]3(C)[C@H]3OC(=O)C(=C)[C@H]13)C[C@@H](C)[C@H]1C=CC(=O)[C@]12C,-8,.,40,.,-6,.
CCN1C[C@]2(COC)CC[C@H](O)[C@]34C1[C@](O)([C@@H](OC)[C@H]23)[C@@]1(O)C[C@H](OC)[C@H]2C[C@@H]4[C@@H]1[C@H]2OC,.,.,.,.,-4,.
CCN1C(=O)C(=Cc2ccc(N3CCOCC3)o2)C(=O)N(CC)C1=S,24,1,8,.,7,0
